Screening results: PubChem, several laboratories
Fh CTSL1 inh: Fasciola hepatica cathepsin L1 inhibitors, primary screen, counter-screen for PFM18AAP inhibitor project, biochemical, QFRET, fluorogenic peptide substrate; recombinant F. hepatica cathepsin L1, Z-Leu-Arg-MCA fluorescence; inhibition, % at 5.96 µM; 300,000 tested, 0.49% active;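 active means inhibition above the mean of all tested compounds plus 3 SD, set per screening campaign, cut at about 17% in these data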
V-ATPase pH: regulators of yeast V-ATPase proton pumping, primary screen, pHLuorin cytosolic pH fluorescence | S. cerevisiae | response, % at 10 µM | 350,000 tested, 0.37% active | AID 504577, 2011; in the data active means response mostly above about 7.3%, no sharp cut-off; inactive means mostly below about 5.4%; further: actives read high
iPSC survival up: enhancers of single-cell hiPSC survival, primary screen, ATPlite luminescence; 100% = ROCK inhibitor wells, 0% = DMSO; survival enhancement, % at 20 µM; 360,000 tested, 0.044% active; in the data active means survival enhancement above about 18%;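 further: cells exposed to compounds for 16 hours before the ATP read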
CR mimetic SO: reduction of superoxide in aged yeast, primary screen, HTS | 330,000 tested, 0.18% active | superoxide response (% of plate mean), % at 10 µM | S. cerevisiae aged cells, superoxide DHE fluorescence; hits give low values;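 active means superoxide response under a set limit, about three screen SD below normal, cut at about 65% in these data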;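 further: yeast aged for seven days with compound at 30 °C before DHE staining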
Each line names hits and unclear results; the compound was inactive in the other large screens. A selection: hits, their analogues and other compounds. The true share with any hit is near 1%.

COC(=O)C12OCC34C(CC5C(C)=C(O)C(=O)CC5(C)C3C(O)C1O)OC(=O)C(OC(=O)C=C(C)C)C24 (stereo not given)	none (no result: Fh CTSL1 inh, CR mimetic SO)
C/C(Cn1nc([N+](=O)[O-])cc1C)=N\NC(=O)COc1ccc(Cl)cc1Cl	CR mimetic SO 55
CCOc1cc(N2CCOCC2)c(OCC)cc1NC(=O)CN1C(=O)NC(C)(C2CC2)C1=O (stereo not given)	Fh CTSL1 inh 37
CC(C)c1ccc(O)c(NC(=O)c2cncc(Br)c2)c1	none
NS(=O)(=O)c1ccc(CCN=Cc2ccccc2O)cc1	none
CC1CCN(S(=O)(=O)c2ccc3nc(N4CCN(c5ccccc5)CC4)ccc3c2)CC1	none (no result: V-ATPase pH, iPSC survival up)
CCCCNC(=O)C1(C)CCCCN1C(=O)c1ccc2c(c1)CCO2 (stereo not given)	none (no result: Fh CTSL1 inh, V-ATPase pH, CR mimetic SO)
CCC1(C)Cc2c(sc(NC(=S)NC(=O)c3ccccc3)c2C#N)CO1 (stereo not given)	none
CC1(CC(=O)N/N=C/c2cc3c(cc2Br)OCO3)OCCO1	Fh CTSL1 inh 17
COC1CCC2(C)C(=CCC3C4CC(O)CC4(C)CCC32)C1 (stereo not given)	none (no result: Fh CTSL1 inh, CR mimetic SO)
Cc1ccc(NC(=O)Nc2cccs2)cc1	V-ATPase pH 23.3
CC1=C(C(=O)OC(C)C)C(c2cncc(-c3ccc(F)cc3)c2)C(C#N)=C(N)O1 (stereo not given)	Fh CTSL1 inh 19
COc1cc(OC)c(/C=N/NC(N)=S)cc1Br	Fh CTSL1 inh 74
Oc1ccc(-c2onc(C(F)(F)F)c2-c2cscn2)c(O)c1	iPSC survival up 20
COc1cc2c(cc1OC)C(c1ccccc1)N(C(=O)CCl)CC2 (stereo not given)	Fh CTSL1 inh 31
COC(=O)[C@H](Cc1ccccc1)NC(=O)Nc1ccc(C)cc1	none
CCCCOc1nc(N2CCOCC2)nc(C)c1[N+](=O)[O-]	Fh CTSL1 inh 18
C=CCn1c(SCc2n[nH]c(=S)n2-c2ccccc2)nnc1-c1ccccc1	none
Cc1ccc(OCc2cccc(S(=O)(=O)N(C)C)c2)c([N+](=O)[O-])n1	none
CCCNC(=O)Cn1c(=O)/c(=C/c2ccc(-c3cccc([N+](=O)[O-])c3)o2)s/c1=C\C(=O)C(C)(C)C	none (no result: Fh CTSL1 inh, CR mimetic SO)
Cc1ccccc1N1C(=O)C(Cl)=C(N2CCN(c3ccccc3)CC2)C1=O	none
O=C(COC(=O)CNC(=O)C1CCCCC1)Nc1ccc2ccccc2c1	Fh CTSL1 inh 27
Nc1[nH]c(=O)nc2snnc12	none (no result: Fh CTSL1 inh, CR mimetic SO)
COc1cccc(-n2nnnc2SCC(=O)Nc2ccc(OC)cc2OC)c1	none
Cc1ccc(C(=O)/C=C/c2ccc(-c3ccc(C)cc3)o2)cc1	Fh CTSL1 inh 28
CCOC(=O)C1(CC2CCCCO2)CCN(Cc2ccc(OC)cc2F)CC1 (stereo not given)	none
O=C1C(Cl)=C(Nc2ccccc2O)C(=O)N1c1ccccc1	Fh CTSL1 inh 73.0
COc1ccc2nc(N3CCCC3)c(C#N)cc2c1	V-ATPase pH 11.4
Cc1cc(C)c(NC(=O)CNC(=O)c2cc(C3CC3)nn2-c2ccccc2)c(C)c1	none (no result: Fh CTSL1 inh)
CC(C)Cc1ccc(CN2CCCC(NC(=O)c3cccc(-n4cnnc4)c3)C2)cc1 (stereo not given)	none
O=C(C#Cc1cccc([N+](=O)[O-])c1)c1ccccc1	Fh CTSL1 inh 22.3
COc1cccc(-c2nc(CS(=O)(=O)CC(=O)NCCCN3CCN(C)CC3)c(C)o2)c1	none
COC(=O)C1CCCN1S(=O)(=O)c1ccc2ccccc2c1 (stereo not given)	none
O=C(Nc1nnc(S(=O)(=O)N2CCCC2)s1)c1ccccc1Br	Fh CTSL1 inh 81
COc1ccc(/C=C2\CCC(C3CCCC3)C2=O)c(OC)c1OC (stereo not given)	none
COC(=O)/C(=C/c1ccco1)NC(=O)c1ccccc1	none
CCOC(=O)c1sc(NC(=O)c2ccncc2)c(C#N)c1C	Fh CTSL1 inh 19.5
CCOC(=O)c1[nH]c2ccc(Cl)cc2c1NC(=O)c1nonc1C	none
CC(=O)Nc1cccc(C(=O)OCC(=O)N2CCN(C(=O)COC(=O)c3cccc(NC(C)=O)c3)CC2)c1	none (no result: Fh CTSL1 inh, CR mimetic SO)
O=C(CSc1ccccc1)NCC1(N2CCCCC2)CCCCC1	Fh CTSL1 inh 60
COc1ccc(S(=O)(=O)n2nc(OC(=O)c3c(-c4ccccc4Cl)noc3C)cc2N)cc1	Fh CTSL1 inh 18
O=c1cc(N=Nc2ccc(Cl)cc2)[nH]c(=O)[nH]1	V-ATPase pH 13
Cc1ccccc1Cn1nc(C)c(NC(=O)c2noc3c2CC(C(C)(C)C)CC3)c1C (stereo not given)	none
Cc1ccc(-n2ncc(C(=O)Nc3cc(Cl)ccc3C)c2C2CCNCC2)cc1C	V-ATPase pH 32
COc1ccc(-n2c(=S)[nH]c3cc(C(=O)NCc4ccco4)ccc3c2=O)c(OC)c1	Fh CTSL1 inh 19
O=C(CN1C(=O)C2C3CC(C(Br)C3Br)C2C1=O)Nc1ccc(C(=O)O)cc1 (stereo not given)	CR mimetic SO 54
CC(=O)Nc1ccccc1NS(=O)(=O)c1cccc([N+](=O)[O-])c1	Fh CTSL1 inh 19
CC1(C)CC(=O)C(C(c2ccc(F)cc2)C2C(=O)CC(C)(C)CC2=O)C(=O)C1	none
C=CCC1NS(=O)(=O)OCC1NC(=O)OCC(Cl)(Cl)Cl (stereo not given)	Fh CTSL1 inh 20
O=C(NC1CCCN(CCc2ccccc2)C1)c1c(F)cccc1F (stereo not given)	none
Cc1c(NC(=O)COC(=O)c2ccc(Cl)nc2)c(=O)n(-c2ccccc2)n1C	none (no result: Fh CTSL1 inh)
COc1ccc(CCC(C)NC2C3CC4CC(C3)CC2C4)cc1 (stereo not given)	V-ATPase pH 16 (no result: Fh CTSL1 inh, CR mimetic SO)
CCOCCCNC(=O)C(NC(=O)c1ccc(NC(C)=O)cc1)c1ccc(C)cc1 (stereo not given)	none
N#C/C(=C\c1ccc(Cl)cc1)c1nc2ncccc2[nH]1	none
O=[N+]([O-])c1ccc(N2CCN(c3ccc(O)cc3)CC2)cn1	none
COc1ccc(S(=O)(=O)N2CCCCC2)cc1NC(=O)CCc1nc2ccccc2c(=O)[nH]1	Fh CTSL1 inh 28
COc1ccc(C2CC(c3cccs3)=NN2C(=O)c2ccccc2)cc1OC (stereo not given)	none
CCOP(=O)(OCC)C(NC(=O)c1cc([N+](=O)[O-])cc([N+](=O)[O-])c1)C(F)(F)F (stereo not given)	Fh CTSL1 inh 40
O=Cc1c[nH]c2ccc(C(=O)c3ccccc3)cc12	Fh CTSL1 inh 18
Cn1c(CNC(=O)c2ccc(F)cc2)cc2ccccc21	none
CC(C)C[C@H]1COc2cccc(N3CCN(Cc4ccccc4F)CC3)c2S(=O)(=O)N1	none (no result: Fh CTSL1 inh, V-ATPase pH, CR mimetic SO)
CC(=O)NC12CC3CC(C1)CC(C(=O)Nc1nc4c(C)cccc4s1)(C3)C2	none
Cc1ccc(-n2c(C)cc(/C=N/NC(N)=S)c2C)cc1	Fh CTSL1 inh 31
O=C1c2ccccc2C(=O)C12OC2c1ccc(Cl)cc1 (stereo not given)	Fh CTSL1 inh 17.1 (no result: V-ATPase pH, iPSC survival up)
COC(=O)C1=NN(c2ccccc2OC)C2C(=O)N(c3ccccc3OC)C(=O)C12 (stereo not given)	none
COc1ccc(NC(=S)N2CCC(c3ccc(C)cc3)C2)cc1 (stereo not given)	none
COc1ccccc1OCC(=O)Nc1ccc2c(c1)OCCO2	none
Cc1ccc2c(cnn2C(=O)CCCC(=O)NCc2ccc(F)cc2)c1	Fh CTSL1 inh 87.1
